The results in this text go back to PubChem BioAssay (EPA / NIEHS).

Each structure is given as a SMILES string. Results filed as inconclusive are left out. Activity calls are given as the source filed them. How the source made its calls: active means hit-call score of the fitted dose curve at least 0.9, where 1 is the maximum; inconclusive means response in the unintended direction; inactive means score below 0.9.

A short description of experiment [1]: TOX21_p53_BLA_p2_viability: Viability Assessment in the Tox21 HCT-116 p53 Agonism Beta-lactamase Assay, Phase 2 (AID 2283591).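 Further: compound exposure lasted 16 h at 37 °C; actives lower the ATP signal meaning cytotoxicity.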 In outline:
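HCT116 p53-bla cells, 4000/well, dosed after 5 h plating (217-fold dilution of DMSO stocks) and incubated 16 h at 37C. Viability taken as cellular ATP by CellTiter-Glo luminescence after 30 min RT; signal loss marks cytotoxicity.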

Experiment [2] addresses Cellular tumor antigen p53 (Homo sapiens) (UniProt P04637). In words: TOX21_p53_BLA_p2_ratio: Tox21 HCT-116 p53 Agonism Beta-lactamase Assay, Ratio, Phase 2 (AID 2283592). In outline: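 HCT-116 cells with p53-responsive beta-lactamase reporter, 4000 cells/well, preincubated 5 h, then compound in DMSO (217-fold dilution) for 16 h at 37C. CCF4-AM substrate 2 h at room temperature; 460/530 nm emission ratio fitted upward versus DMSO.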

Experiment [3] can be described thus: ATG_XTT_Cytotoxicity: Cytotoxicity Assessment in the Attagene TRANS-FACTORIAL HepG2 Assay (AID 2283584). The method in brief: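 HepG2 cells transiently transfected with GAL4-UAS multiple reporter units, dosed 24 h; cytotoxicity read by XTT as loss of signal versus DMSO baseline.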
Experiment [4] is described as follows: TOX21_p53_BLA_p3_viability: Viability Assessment in the Tox21 HCT-116 p53 Agonism Beta-lactamase Assay, Phase 3 (AID 2283593).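 Further: cells exposed to compound for 16 h before reading.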 In outline:
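HCT116 cells, 4000/well, dosed 5 h after plating by pin transfer (217-fold dilution from DMSO stock) and incubated 16 h at 37C, 5% CO2. Viability read as ATP luminescence with CellTiter-Glo after 30 min at room temperature.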

Sequence of Cellular tumor antigen p53 (Homo sapiens) (P04637 whole entry, looked up): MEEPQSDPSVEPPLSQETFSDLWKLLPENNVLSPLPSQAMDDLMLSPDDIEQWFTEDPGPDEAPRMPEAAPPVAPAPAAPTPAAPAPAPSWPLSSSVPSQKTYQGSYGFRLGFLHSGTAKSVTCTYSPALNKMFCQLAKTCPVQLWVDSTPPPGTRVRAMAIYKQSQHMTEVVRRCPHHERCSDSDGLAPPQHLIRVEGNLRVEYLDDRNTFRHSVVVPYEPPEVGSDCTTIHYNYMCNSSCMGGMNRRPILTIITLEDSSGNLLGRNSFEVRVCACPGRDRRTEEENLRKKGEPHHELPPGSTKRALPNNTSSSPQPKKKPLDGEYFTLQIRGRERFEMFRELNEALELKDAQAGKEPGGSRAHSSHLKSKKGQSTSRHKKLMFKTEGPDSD

Turning to `CCCCCCO`, the compound was classed as inactive in experiment [1] and in experiment [2].

Regarding `CC(C)(O)Cc1ccccc1`, the result in experiment [3] and in experiment [2] was inactive.

Regarding `CCCCCC(=O)OCC`, the compound was classed as inactive in experiment [3] and in experiment [4].

Consider `O=C(O)C1CCC(C(=O)O)CC1` (stereo not drawn), for which the compound was called inactive in experiment [1] and in experiment [2].

`CCCCOCCOCCOC(C)=O`: the outcome in experiment [3], in experiment [2] and in experiment [4] was inactive.

With `CO[Si](CCCS)(OC)OC`, the outcome in experiment [3] and in experiment [2] was inactive.
